Laboratory results taken from PubChem BioAssay (NCI).
Compounds without any hit were thinned out: in the full panel of roughly 79,000, 15% have a hit. Values without a mark were called inactive. Activity calls are given as the source filed them. Rule as the data show it: active = growth inhibition above about 70%; inactive = the rest.

What was measured:
[1] = NCI Yeast Anticancer Drug Screen. Data for the mlh1 strain (AID 171);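 also: 0% = growth of vehicle-treated control cultures of the same strain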; details: S. cerevisiae mlh1 strain growth inhibition, active compounds read high
Procedure, shortened: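 Here the genetically defined yeast mutant is grown with each compound, and the extent to which its growth falls below that of vehicle-exposed cells is reported.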

[2] = NCI Yeast Anticancer Drug Screen. Data for the sgs1 strain (AID 173);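 also: 0% = growth of vehicle-only control cultures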; details: S. cerevisiae sgs1 mutant, active compounds read high
Procedure, shortened: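 Relative growth inhibition, referenced to vehicle, was determined in a yeast strain with a defined alteration affecting DNA damage repair or cell cycle control after compound exposure.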

[3] = NCI Yeast Anticancer Drug Screen. Data for the mlh1 rad18 strain (AID 175); details: S. cerevisiae mlh1 rad18 strain growth inhibition, active compounds read high
Procedure, shortened: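 In this whole-cell yeast screen, a strain with altered DNA damage repair is challenged with compound, and its growth is measured against matched vehicle-treated controls.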

[4] = NCI Yeast Anticancer Drug Screen. Data for the rad18 strain (AID 177); details: S. cerevisiae rad18 mutant growth inhibition, active compounds read high
Procedure, shortened: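 Screen uses a yeast strain with a defined lesion in DNA damage repair; compound effect is read as loss of growth compared to untreated vehicle cultures.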

[5] = NCI Yeast Anticancer Drug Screen. Data for the rad52 strain (AID 147);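 also: 0% = growth of vehicle-treated control cultures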; details: S. cerevisiae rad52 mutant growth inhibition, active compounds read high
Procedure, shortened: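 Measured: yeast growth inhibition. System: strain with a defined DNA damage repair alteration. Reference: vehicle-treated control cultures.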

[6] = NCI Yeast Anticancer Drug Screen. Data for the rad50EPP+ strain (AID 151);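 also: 0% = growth of vehicle-treated control cultures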; details: S. cerevisiae rad50 mutant strain, active compounds read high
Procedure, shortened: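 One strain with a rad50 alteration (rad50EPP+) was compound-treated, its growth then compared to that of vehicle controls.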

[7] = NCI Yeast Anticancer Drug Screen. Data for the mgt1 strain (AID 153); details: S. cerevisiae mgt1 mutant growth inhibition, active compounds read high
Procedure, shortened: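 After exposure of the mgt1 yeast mutant to compound, growth was measured and reported as inhibition compared with vehicle controls.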

[8] = NCI Yeast Anticancer Drug Screen. Data for the rad50 strain (AID 155);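 also: 0% = growth of vehicle-only cultures of the same strain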; details: S. cerevisiae rad50 strain growth inhibition, active compounds read high
Procedure, shortened: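 Relative growth inhibition (compound vs vehicle) was measured in yeast with a defined repair-gene alteration.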

[9] = NCI Yeast Anticancer Drug Screen. Data for the mec2-1 strain (AID 157); details: S. cerevisiae mec2-1 strain, active compounds read high
Procedure, shortened: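 Test agents were screened against the mec2-1 yeast strain, with defined DNA repair or cell cycle alteration. Growth was scored as inhibition against vehicle-only controls.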

[10] = NCI Yeast Anticancer Drug Screen. Data for the rad14 strain (AID 159);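 also: 0% = growth of vehicle-treated control cultures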; details: S. cerevisiae rad14 strain growth inhibition, active compounds read high
Procedure, shortened: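 Screen for anticancer potential: a yeast strain altered in DNA damage repair is grown with compound, and reduced growth is quantified against vehicle controls.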

[11] = NCI Yeast Anticancer Drug Screen. Data for the sgs1 mgt1 strain (AID 161);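 also: 0% = growth of cultures given vehicle only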; details: S. cerevisiae sgs1 mgt1 strain, active compounds read high
Procedure, shortened: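 Mutant yeast exposed to compound; growth scored against vehicle-only wells.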

[12] = NCI Yeast Anticancer Drug Screen. Data for the CLN2oe strain (AID 163);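 also: 0% = growth of vehicle-only control cultures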; details: S. cerevisiae CLN2oe strain, active compounds read high
Procedure, shortened: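 Here, growth inhibition in a cell-cycle-altered yeast strain after compound exposure was quantified against vehicle control growth.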

[13] = NCI Yeast Anticancer Drug Screen. Data for the cln2 rad14 strain (AID 165);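 also: 0% = growth equal to vehicle treated cultures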; details: S. cerevisiae cln2 rad14 strain, active compounds read high
Procedure, shortened: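 Growth of compound-exposed yeast (cln2 rad14 genotype) measured and expressed as inhibition relative to vehicle.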

[14] = NCI Yeast Anticancer Drug Screen. Data for the bub3 strain (AID 167); details: S. cerevisiae bub3 mutant strain, active compounds read high
Procedure, shortened: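 Screening used yeast with an engineered genetic alteration affecting cell cycle control. Compound-exposed cultures were compared with vehicle cultures, and reduced growth was taken as inhibition.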

[15] = NCI Yeast Anticancer Drug Screen. Data for the wt2 strain (AID 169);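 also: 0% = growth of vehicle-treated yeast cultures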; details: S. cerevisiae wt2 strain growth inhibition, active compounds read high
Procedure, shortened: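 Genetically defined yeast strains from a DNA-repair/cell-cycle panel were used. Compound-exposed yeast growth was measured, and the inhibition was calculated relative to vehicle treatment.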

[16] = at 5.0 µM (retest, dose inferred, filed as 0.5)
[17] = at 50.0 µM (retest, dose inferred, filed as 5.0)

CC(C)NC(=O)OCc1c(COC(=O)NC(C)C)c(-c2ccc(Cl)c(Cl)c2)n2c1CCC2
growth inhibition ([1]; at 1.2 µM): -44% | growth inhibition ([1]; at 3.7 µM): -71% | growth inhibition ([1]; at 11.0 µM): -69% | growth inhibition ([1]; at 33.0 µM): -40% | growth inhibition ([1]; at 100.0 µM): 76% (active) | growth inhibition ([2]; at 1.2 µM): -21% | growth inhibition ([2]; at 3.7 µM): -17% | growth inhibition ([2]; at 11.0 µM): -1% | growth inhibition ([2]; at 33.0 µM): 12% | growth inhibition ([2]; at 100.0 µM): 80% (active) | growth inhibition [3, 16]: 13% | growth inhibition [3, 17]: 68% | growth inhibition ([3]; at 50.0 µM): 69.2% | growth inhibition ([4]; at 1.2 µM): -17% | growth inhibition ([4]; at 3.7 µM): 2% | growth inhibition ([4]; at 11.0 µM): 1% | growth inhibition ([4]; at 33.0 µM): 34% | growth inhibition ([4]; at 100.0 µM): 84% (active)

CN(C)c1ccc(C(C#N)=C(C#N)C#N)cc1
growth inhibition ([5]; at 1.2 µM): -2% | growth inhibition ([5]; at 3.7 µM): -1% | growth inhibition ([5]; at 11.0 µM): 2% | growth inhibition ([5]; at 33.0 µM): 5% | growth inhibition ([5]; at 100.0 µM): 49% | growth inhibition ([6]; at 1.2 µM): 1% | growth inhibition ([6]; at 3.7 µM): 3% | growth inhibition ([6]; at 11.0 µM): 7% | growth inhibition ([6]; at 33.0 µM): 15% | growth inhibition ([6]; at 100.0 µM): 50% | growth inhibition ([7]; at 1.2 µM): -3% | growth inhibition ([7]; at 3.7 µM): -2% | growth inhibition ([7]; at 11.0 µM): -1% | growth inhibition ([7]; at 33.0 µM): -4% | growth inhibition ([7]; at 100.0 µM): 10% | growth inhibition ([8]; at 1.2 µM): -2% | growth inhibition ([8]; at 3.7 µM): -8% | growth inhibition [8, 16]: -127% | growth inhibition ([8]; at 11.0 µM): 6% | growth inhibition ([8]; at 33.0 µM): 11% | growth inhibition [8, 17]: 70% (active) | growth inhibition ([8]; at 50.0 µM): 88.2% (active) | growth inhibition ([8]; at 100.0 µM): 62% | growth inhibition ([9]; at 1.2 µM): 2% | growth inhibition ([9]; at 3.7 µM): 2% | growth inhibition [9, 16]: -35% | growth inhibition ([9]; at 11.0 µM): 9% | growth inhibition ([9]; at 33.0 µM): 3% | growth inhibition [9, 17]: 82% (active) | growth inhibition ([9]; at 50.0 µM): 89.3% (active) | growth inhibition ([9]; at 100.0 µM): 18% | growth inhibition ([10]; at 1.2 µM): 3% | growth inhibition ([10]; at 3.7 µM): 8% | growth inhibition ([10]; at 11.0 µM): 10% | growth inhibition ([10]; at 33.0 µM): 11% | growth inhibition ([10]; at 100.0 µM): 33% | growth inhibition [11, 16]: -47% | growth inhibition [11, 17]: 60% | growth inhibition ([11]; at 50.0 µM): 73.2% (active) | growth inhibition ([12]; at 1.2 µM): 2% | growth inhibition ([12]; at 3.7 µM): 7% | growth inhibition ([12]; at 11.0 µM): 8% | growth inhibition ([12]; at 33.0 µM): 8% | growth inhibition ([12]; at 100.0 µM): 16% | growth inhibition [13, 16]: -45% | growth inhibition [13, 17]: 6% | growth inhibition ([13]; at 50.0 µM): 59.5% | growth inhibition ([14]; at 1.2 µM): -10% | growth inhibition ([14]; at 3.7 µM): -5% | growth inhibition [14, 16]: -54% | growth inhibition ([14]; at 11.0 µM): -5% | growth inhibition ([14]; at 33.0 µM): -7% | growth inhibition [14, 17]: 77% (active) | growth inhibition ([14]; at 50.0 µM): 83.4% (active) | growth inhibition ([14]; at 100.0 µM): 31% | growth inhibition ([15]; at 1.2 µM): -2% | growth inhibition ([15]; at 3.7 µM): 0% | growth inhibition ([15]; at 11.0 µM): -1% | growth inhibition ([15]; at 33.0 µM): 0% | growth inhibition ([15]; at 100.0 µM): 7% | growth inhibition ([1]; at 1.2 µM): 6% | growth inhibition ([1]; at 3.7 µM): -6% | growth inhibition ([1]; at 11.0 µM): -3% | growth inhibition ([1]; at 33.0 µM): -6% | growth inhibition ([1]; at 100.0 µM): 17% | growth inhibition ([2]; at 1.2 µM): -1% | growth inhibition ([2]; at 3.7 µM): -3% | growth inhibition ([2]; at 11.0 µM): -3% | growth inhibition ([2]; at 33.0 µM): -2% | growth inhibition ([2]; at 100.0 µM): 44% | growth inhibition [3, 16]: -108% | growth inhibition [3, 17]: 76% (active) | growth inhibition ([3]; at 50.0 µM): 89.6% (active) | growth inhibition ([4]; at 1.2 µM): 0% | growth inhibition ([4]; at 3.7 µM): 1% | growth inhibition ([4]; at 11.0 µM): 5% | growth inhibition ([4]; at 33.0 µM): 6% | growth inhibition ([4]; at 100.0 µM): 39%
